# Reference: PubChem BioAssay (NCI)
# “And” between values parts separate entries of the source, which are not always exact repeats. Equal values may be shown once. About 83,000 compounds went through this panel and 20% of them were active in at least one assay; those are over-represented in the sample as a whole.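 A percent growth of 40 corresponds to 60% growth inhibition; 0 means no net growth; -100 means all cells died. Active threshold: below 10.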 The source made the active and inactive calls.
# Test system: EKVX NSCLC
# Assay: NCI-60 one-dose screen, 48 h (100 = growth as untreated, 0 = no growth, -100 = all killed)
# Details: 0.25 µM
# Method: Growth inhibition of the EKVX human Non-Small Cell Lung tumor cell line is measured as a screen for anti-cancer activity. Cells are grown in 96 well plates and exposed to the test compound for 48 hours. Compounds are tested at a single concentration, which is 10^-5 M for most compounds. The reported endpoint is percent growth (GI% or GIPRCNT), where numbers from 0 - 100% represent growth inhibition, and numbers from -100% - 0 represent cell death. For example, a value of 40 represents 60% growth inhibition. A value of 0 means no net growth occurred over the course of the experiment. A value of -40 indicates 40% of cells at the beginning of the experiment died by the end of the experiment. A value of -100 means all cells are dead at the end of the experiment.
# NCI-60 Human Tumor Cell Lines Screen was performed using the standard one-dose NCI protocol, which is described in more detail at https://dtp.cancer.gov/discovery_development/nci-60/default.htm.
# Compounds with GIPRCNT values below 10 were considered active. Activity score was based on GIPRCNT using the following formula: […]
# Score is 0 for GIPRCNT values of 100 or above, 50 for GIPRCNT values of 0, and 100 for GIPRCNT values of -100.
row,SMILES,growth
1,CCCCCCCCCCCCCCCc1ccc(Cl)c(O)c1Cl (tested in a mixture with another compound),79.8% (inactive)

# Same assay, conditions: 1 µM
row,SMILES,growth
1,CNC(=O)c1cc(Oc2ccc(CC(=O)Nc3cc(C(C)(C)C)nn3C)cc2)ccn1,73.5% (inactive)

# Same assay, conditions: 10 µM
row,SMILES,growth
1,CCCCCCCCCCCCCCCc1ccc(Cl)c(O)c1Cl (tested in a mixture with another compound),106% (inactive)
2,O=C(O)c1sccc1O,81.3% (inactive)
3,CNC(=O)c1cc(Oc2ccc(CC(=O)Nc3cc(C(C)(C)C)nn3C)cc2)ccn1,62% (inactive)

# Same assay, conditions: 10 µM unless noted
row,SMILES,growth
1,Cc1ccc(S(=O)(=O)Nc2nc3ccccc3nc2Nc2ccc3nsnc3c2)cc1,46.5% (inactive) and 49.7% (inactive)
2,COc1ccc(S(=O)(=O)N2CCOCC2)cc1NC(=O)c1[nH]c(C)c2c1CCCCC2=O,103% (inactive) and 54% (inactive)
3,CCN1CCN(CCNc2nccc(-c3c(-c4cccc(O)c4)nc4sccn34)n2)S1(=O)=O,110% (inactive) and 111% (inactive)
4,COc1ccccc1/C=N\N=C(N/N=C/c1ccccc1OC)N/N=C/c1ccccc1OC,74.4% (inactive) and 48.3% (inactive)
5,CN(C)c1ccc2nc3ccc(N)cc3[n+](-c3ccccc3)c2c1,27.8% (inactive) and 12.6% (inactive)
6,O=C(CN1CCN(c2cc3c(cc2F)c(=O)c(C(=O)O)cn3C2CC2)CC1)Nc1ccc(Cl)cc1,93.4% (inactive) and 92.3% (inactive)
7,CC(=O)Nc1ccc(O)cc1,95% (inactive) and 101% (inactive) and 113% (inactive)
8,O=C1c2ccccc2C(=O)N1/N=C/c1ccc2c(c1)OCO2,116% (inactive)
9,NC(=S)NN=C1CCC(C2CCCCC2)CC1 (stereo not given),78.9% (inactive) and 82.6% (inactive)
10,O=C(Nc1cccc(-n2ccc3c(NC(=O)c4ccccc4)nccc32)c1)c1ccc(Cl)c(C(F)(F)F)c1,38% (inactive) and 87.3% (inactive)
11,Nc1ccccc1Nc1ccccc1,96.4% (inactive)
12,O=C(/C=C\c1ccnc2ccccc12)c1ccc([N+](=O)[O-])cc1,75.3% (inactive)
13,ClC/C=C/CSc1ncnc2nc[nH]c12,105% (inactive) and 104% (inactive)
14,O=C(O)CSCc1nc2ccccc2[nH]1,117% (inactive)
15,COc1ccc(NC(=S)Nc2ccccn2)cc1,96.5% (inactive)
16,O=C1NC(=O)C2(CCc3ccccc32)N1 (stereo not given),103% (inactive) and 99.9% (inactive)
17,Cc1cc(O)c2c(c1)C(=O)c1cc(O)cc(O)c1C2=O,68% (inactive) and 77.3% (inactive)

row,SMILES,growth
1,CC(=O)Nc1ccc2cc3ccc(NC(C)=O)cc3nc2c1,80.6% (inactive) and 78.4% (inactive)
2,CC(C)Cc1ccc(C(C)C(=O)NCc2ccc(Cn3c(=O)sn(CCCCl)c3=O)cc2)cc1 (stereo not given),89.3% (inactive) and -64.7% (active)
3,COc1ccc(CCN(C)CCCC(C#N)(c2ccc(OC)c(OC)c2)C(C)C)cc1OC (stereo not given),92.1% (inactive) and 90.3% (inactive) and 98.6% (inactive)
4,CC(C)(O)Cn1cc(-c2ccc3nc(OC4CC4)ccc3c2)c2c(N)ncnc21,85.8% (inactive) and 49.3% (inactive)
5,NC(=O)NO,98.9% (inactive) and 59.5% (inactive)
6,CCN(CC)CCC(CNc1c2ccc([N+](=O)[O-])cc2nc2cc(OC)c(OC)cc12)c1ccccc1 (stereo not given),-23.6% (active) and -87.3% (active)
7,CN(C)CCCNC1=C(Cl)C(=O)c2ccccc2C1=O,30.2% (inactive) and -44.6% (active)
8,O=C1c2c(O)cc(O)cc2OC(c2ccc(O)c(O)c2)C1O (stereo not given),119% (inactive)
9,COc1ccc(-c2ncnc3c2ncn3C/C=C/CCl)cc1,108% (inactive) and 106% (inactive)
10,O=[N+]([O-])c1ccc(/C=N\NC(=S)Nc2ccc(F)cc2)cc1,91.9% (inactive) and 102% (inactive)
11,CCN(CC)CCCC(CNc1ccnc2cc(Cl)ccc12)c1ccc(Cl)cc1 (stereo not given),-3.66% (active) and 12.1% (inactive)
12,OCCN1CCN(CCCN2c3ccccc3Sc3ccc(Cl)cc32)CC1,66.8% (inactive)
13,CC(C)C(=O)Nc1ccc([N+](=O)[O-])c(C(F)(F)F)c1,51.4% (inactive) and 86.1% (inactive)
14,CC(CN=Cc1ccccc1O)N=Cc1ccccc1O (stereo not given),102% (inactive) and 111% (inactive)
15,OC(CSc1ccccc1)CN1CCN(c2cccc(Cl)c2)CC1 (stereo not given),102% (inactive) and 99% (inactive)
16,COc1cc(-c2nccc3cc4c(cc23)OCO4)cc(OC)c1OC,68.4% (inactive) and 63.5% (inactive)

# Same assay, conditions: 30 µM
row,SMILES,growth
1,CNC(=O)c1cc(Oc2ccc(CC(=O)Nc3cc(C(C)(C)C)nn3C)cc2)ccn1,49.2% (inactive)

# Same assay, conditions: 100 µM
row,SMILES,growth
1,O=C(O)c1sccc1O,33.5% (inactive)
